Screening results as filed in PubChem.
TLR9-MyD88 inh – inhibitors of human TLR9-MyD88 binding. 340,000 tested, 0.21% active. inhibition, % at 4.98 µM. CHO BLA complementation TLR9-MyD88, CCF4 FRET ratio;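 active = inhibition above the mean over all tested compounds plus 3 SD, cut at about 21% in these data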
NOD2-RIPK2 inh – inhibitors of human NOD2-RIPK2 interaction; O43353; CHO BLA complementation NOD2-RIPK2, CCF4 ratio; inhibition, % at 4.98 µM; 360,000 tested, 0.38% active; AID 624267; in the data active = inhibition above about 21%
HSF1 inh – HSF1 inhibition | AID 2098 | activity change, negative = inhibition, % at 7.5 µM (by protocol) | 300,000 tested, 0.77% active | NIH3T3-HGL HSE-luciferase, MG132-induced, luminescence 8 h; active compounds read low;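 active = more than half of replicate wells show activity change below -50%, luminescence cut by over half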;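 also: luciferase reports HSF-1 transcriptional activity via heat shock element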
HSF1 activator – increases HSF-1 driven luciferase reporter signal | activation, % at 9 µM | 300,000 tested, 1.7% active | NIH3T3-HGL HSF-1 luciferase reporter, MG132, 8 h; 100% = twice DMSO control signal | AID 504408;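 active = mean replicate activation of at least 50% with a set share of replicates each reaching 50%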
TLR4-MyD88 BLA – blocks binding of human TLR4 to MyD88 | O00206+Q99836 | HeLa CL3-4 TLR4/MyD88 BLA complementation, FRET ratio | inhibition, % at 8.4 µM | 200,000 tested, 0.18% active; in the data active = inhibition above about 25%
Target sequence (O00206 whole entry, looked up): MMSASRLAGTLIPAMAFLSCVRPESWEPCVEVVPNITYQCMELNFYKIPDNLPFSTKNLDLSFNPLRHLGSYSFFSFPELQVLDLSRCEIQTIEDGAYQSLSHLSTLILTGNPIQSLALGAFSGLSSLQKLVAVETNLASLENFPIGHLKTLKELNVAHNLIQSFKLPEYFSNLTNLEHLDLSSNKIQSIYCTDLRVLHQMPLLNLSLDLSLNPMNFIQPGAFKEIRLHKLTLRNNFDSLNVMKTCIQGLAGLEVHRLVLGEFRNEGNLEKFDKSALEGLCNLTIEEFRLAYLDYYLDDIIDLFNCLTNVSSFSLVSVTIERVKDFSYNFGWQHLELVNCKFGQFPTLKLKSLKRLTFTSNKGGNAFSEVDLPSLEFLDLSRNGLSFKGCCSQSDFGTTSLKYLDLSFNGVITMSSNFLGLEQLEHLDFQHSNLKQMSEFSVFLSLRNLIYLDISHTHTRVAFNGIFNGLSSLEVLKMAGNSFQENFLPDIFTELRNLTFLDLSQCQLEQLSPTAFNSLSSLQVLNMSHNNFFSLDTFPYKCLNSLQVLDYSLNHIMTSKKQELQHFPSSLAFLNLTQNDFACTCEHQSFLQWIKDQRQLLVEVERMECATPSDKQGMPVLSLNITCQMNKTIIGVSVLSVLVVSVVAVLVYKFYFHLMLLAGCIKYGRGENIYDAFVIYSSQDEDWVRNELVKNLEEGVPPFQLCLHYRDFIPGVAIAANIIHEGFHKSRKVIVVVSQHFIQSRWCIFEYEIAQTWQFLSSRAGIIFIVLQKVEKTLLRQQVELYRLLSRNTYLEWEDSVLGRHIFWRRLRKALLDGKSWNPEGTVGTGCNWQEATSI
Target sequence (Q99836 whole entry, looked up): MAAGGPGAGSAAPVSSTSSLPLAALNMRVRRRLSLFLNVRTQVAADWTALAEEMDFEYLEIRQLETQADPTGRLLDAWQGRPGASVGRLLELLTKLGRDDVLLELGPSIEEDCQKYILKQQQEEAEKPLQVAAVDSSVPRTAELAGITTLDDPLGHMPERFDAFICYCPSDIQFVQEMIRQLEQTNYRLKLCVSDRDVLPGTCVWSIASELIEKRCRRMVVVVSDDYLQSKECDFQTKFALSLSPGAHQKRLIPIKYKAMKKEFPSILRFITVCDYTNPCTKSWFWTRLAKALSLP
Hits are given with their value; . = inactive; / = no result shown. This is a sample that favours compounds with a hit; in the whole collection about 2.4% have one here.

SMILES	TLR9-MyD88 inh	NOD2-RIPK2 inh	HSF1 inh	HSF1 activator	TLR4-MyD88 BLA
COc1ccccc1NS(=O)(=O)c1cccc(NC(=O)c2nn(C)c(=O)c3ccccc23)c1	.	.	/	/	/
Cc1sc2nc(C)n(/N=C/c3ccc(O)cc3O)c(=O)c2c1C	.	.	.	63	.
CC1(C(=O)NS(=O)(=O)Cc2ccccc2C(F)(F)F)CCN1C(=O)Cc1ccsc1 (stereo not drawn)	/	.	/	/	/
Cc1cnc(CNC(=O)c2ccc3sc([C@H]4C[C@H](O)[C@@H](CO)O4)nc3c2)cn1	/	.	/	/	/
O=C(CNC(=O)c1cccs1)OCC(=O)c1ccccc1	.	.	.	.	.
C/C(=N\NC(=O)c1ccccn1)C12CC3CC(CC(C3)C1)C2	.	.	.	.	.
COc1ccccc1N(CC(=O)NCc1ccccc1)S(=O)(=O)c1cccs1	.	.	/	/	/
O=C(O)C(CCc1ccccc1)N1C(=O)c2ccccc2C1=O (stereo not drawn)	.	.	/	/	/
CCOC(=O)c1cnn2c(N)c(C#N)cnc12	.	.	.	.	.
CCOc1cc(N2CCOCC2)c(OCC)cc1NC(=O)c1cc(-c2ccco2)nc2ccccc12	.	.	-77	.	.
CC1(C(=O)O)C=CC2(CCCCC2)N1C(=O)c1ccccc1 (stereo not drawn)	.	.	.	.	.
COCCN(C(=O)COC(=O)/C=C/c1cccc(OC)c1)c1c(N)n(CC(C)C)c(=O)[nH]c1=O	.	.	/	/	/
CCc1ccc(NC(=O)CSc2nc3n[nH]c(C)c3c(=N)n2-c2cccc(OC)c2)cc1	.	.	.	69	.
O=S(CC(O)(c1ccccc1)c1ccccc1)CC(O)(c1ccccc1)c1ccccc1	.	.	/	/	/
Cc1c(CCCl)c(Cl)n2c(nc3ccccc32)c1C#N	.	.	/	/	/
CC(=O)N(c1ccc2oc(=O)sc2c1)S(=O)(=O)c1cccs1	.	.	.	.	.
CC(C)(C)c1ccc(C(=O)NC(=S)Nc2nc3c(s2)CCCC3)cc1	.	.	-59	.	.
CCCCN1/C(=C/c2ccc3ccccc3[n+]2CC)Sc2ccccc21	/	.	.	56.9	.
Cc1cc2nc(-c3cccc(Cl)c3)c(CC(C)(C)C)n2c(C)c1Br	/	.	/	/	/
COc1ccc(NC(=O)c2csc3c2CCCC3)cc1	.	.	.	53	.
CN(C)C(=S)Nc1nc2ccccc2s1	.	.	.	83	.
COc1ccc(OCCN(C)Cc2c(O)ccc3ccccc23)cc1	.	.	.	130	/
Cc1ccc2[nH]c(=O)c(CN(CCCO)C(C)c3nnnn3Cc3ccco3)cc2c1 (stereo not drawn)	.	.	.	.	/
COc1ccc(/C=N/Nc2nc3ccccc3[nH]2)cc1OC	.	.	.	369.4	.
C(=N\Nc1nc2ccccc2[nH]1)/c1cccc2nccnc12	/	.	.	63.9	/
SMILES	TLR9-MyD88 inh	NOD2-RIPK2 inh	HSF1 inh	HSF1 activator	TLR4-MyD88 BLA
Cc1ccc2c(CC(=O)OCc3cc(=O)n4c(n3)sc3ccccc34)coc2c1	.	.	.	.	.
CCN(C(=O)COC(=O)c1ccc(O)cc1O)c1c(N)n(Cc2ccccc2)c(=O)[nH]c1=O	.	.	/	/	/
Cc1ccsc1/C=C/C1=NCCCN1C	.	.	-61	.	.
CCc1nnc(NC(=O)c2cccc(S(=O)(=O)N3CCCCC3)c2)s1	.	.	-56	.	/
COc1ccc(Br)cc1CN(C)C(=O)CNC(=O)c1ccc2ccccc2c1	.	.	.	.	/
COc1ccc(C(=O)OCc2csc(C)n2)c(O)c1	.	.	.	65	.
COc1ccc(-c2cc(-c3ccccc3)c(C#N)c(S(C)(=O)=O)n2)cc1	.	.	.	71	.
O=C(O)/C=C/C(=O)c1ccc2c(c1)CCc1ccccc1-2	.	.	.	175	/
Cc1cc(=O)[nH]c(N/N=C/c2ccc(O)c(O)c2)n1	.	.	.	61	/
COc1cc(C2CC(c3cccnc3)=NN2c2ccc(F)cc2)cc(OC)c1OC (stereo not drawn)	.	.	.	64.8	.
CCOC(=O)Cc1nnc(Nc2cccc(C)c2)c2ccccc12	.	.	.	80	.
O=C(C1=C[C@@H](C2CC2)C[C@@H](OCc2ccc(CO)cc2)O1)N1CCN(Cc2ccccc2)CC1	.	.	.	104	.
COc1ccccc1N1CCN(C2CCCN(C(=O)c3cccc(-c4ccco4)c3)C2)CC1 (stereo not drawn)	.	.	.	.	/
Cc1sc2nc(C)n(/N=C/c3ccccc3O)c(=O)c2c1C	.	.	.	.	.
COc1ccc(NC(=O)c2cc3cc(OC)ccc3oc2=N)cc1	.	.	-53	.	.
Cc1ccc(C)c(S(=O)(=O)N2CCCCC2CCNC(=O)C(=O)NCCc2ccco2)c1 (stereo not drawn)	.	.	.	54	/
C[C@H](CO)N1C[C@H](C)[C@@H](CN(C)S(C)(=O)=O)Oc2ccc(NS(=O)(=O)c3cn(C)cn3)cc2C1=O	.	.	/	/	/
O=C(/C=C/c1ccc(Cl)cc1Cl)NC(=S)Nc1ccc(CN2CCOCC2)cc1	.	.	.	.	.
